Bioassay records from PubChem.
Sampled rows, rich in hits. Any-hit rate of the full collection: about 3.1%.
Wnt act = activates Wnt/beta-catenin signaling in a reporter cell assay; 300,000 tested, 1.2% active; activator, plate reader; activation, % at 9.35 µM; in the data active = activation above about 30%, passing the limit was not always enough; inconclusive = no clear call, values can overlap the other calls;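 note: 0% = neutral control wells and 100% = positive control wells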
MITF act = activators of MITF-driven TRPM1 promoter activity in SK-MEL-5 cells; AID 588334; activation, % at 12.5 µM; SK-MEL-5 TRPM1-promoter luciferase, 24 h; % of positive control, neutral wells = 0; 300,000 tested, 0.75% active;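 active = mean activation of at least 80% with every replicate also reaching 80%; inconclusive = mean reaches 80% but some replicate falls short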;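 note: 0% = neutral control wells and 100% = parthenolide positive control wells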
esBAF inh = inhibitors of esBAF chromatin remodeling in mouse ES cells | 350,000 tested, 2% active | Bmi1-luciferase knock-in reporter, 24 h; 100% = twice the neutral-well signal | AID 602393 | reporter increase, % at 12.5 µM; in the data active = activation above about 40%; inconclusive = no clear call, values can overlap the other calls;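 note: 0% = median of the plate's neutral control wells and 100% = double that signal; a rise in the Bmi1 reporter signal indicates esBAF inhibition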
C2C12 statin = suppression of simvastatin myotoxicity. C2C12 myotubes + simvastatin, ATP luminescence, 48 h; scaled: DMSO 0, geranylgeraniol control 100. rescue of ATP level, % at 7.49 µM. 330,000 tested, 0.78% active. AID 602340;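 active = mean ATP rescue above about 67%, or every replicate alone reaching that limit, limit read from the data, passing the limit was not always enough; inconclusive = no clear call, values can overlap the other calls; inactive = mean under the limit and some replicate under it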;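 note: myotubes were challenged with 10 µM simvastatin during compound exposure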
Rtt109 Vps75 = C. albicans Rtt109 histone acetyltransferase inhibition; purified Rtt109/Vps75, ThioGlo CoA-SH fluorescence, 4 h; inhibition, % at 34.9 µM; 330,000 tested, 0.16% active; AID 540336;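 active = inhibition of at least 50% in every replicate; inconclusive = best replicate reaches 50% inhibition but some replicates fall short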
Target sequence (Q5AAJ8 whole entry, looked up): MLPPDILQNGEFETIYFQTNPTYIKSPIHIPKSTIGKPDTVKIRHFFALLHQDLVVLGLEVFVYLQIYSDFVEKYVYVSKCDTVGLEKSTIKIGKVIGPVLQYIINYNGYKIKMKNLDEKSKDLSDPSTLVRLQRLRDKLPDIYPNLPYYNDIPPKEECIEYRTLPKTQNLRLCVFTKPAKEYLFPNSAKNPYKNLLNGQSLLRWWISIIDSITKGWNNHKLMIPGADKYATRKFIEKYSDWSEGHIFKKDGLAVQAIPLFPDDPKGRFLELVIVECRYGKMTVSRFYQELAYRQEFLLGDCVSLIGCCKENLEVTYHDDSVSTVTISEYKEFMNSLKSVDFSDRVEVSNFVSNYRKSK
Numbers without * were called inactive; ? = inconclusive; · = no result given.

SMILES | Wnt act | MITF act | esBAF inh | C2C12 statin | Rtt109 Vps75
CN(C)c1ccc(N=Nc2cccc(F)c2)cc1 | 51.8* | 48.8 | -8.0 | 20.1 | 22.5
COc1cc(-c2nc(Cc3ccccc3Cl)no2)cc(OC)c1OC | · | 6.0 | 1.5 | 12.5 | 4.1
CC1(C)CC(=O)C=C(c2ccc(-c3ccc(OC(F)(F)F)cc3)cc2)C1=O | 6.9 | · | 56.4* | -6.3 | ·
COc1ccccc1C(=O)N1C[C@H]2[C@@H](c3ccccc31)[C@H](CO)N2C(=O)C1CCCC1 | · | · | -5.1 | -11.2 | ·
Cn1c(=O)c2c(nc(NC3CCCCC3)n2Cc2ccccc2)n(C)c1=O | -1.5 | -5.7 | -2.3 | 18.6 | 2.6
CC(C)(C)N1C(=O)c2ccc(C(=O)Nc3nccs3)cc2C1=O | · | 139.8* | 54.4* | -20.1 | -14.1
COCC1CCN(C(=O)c2cc(COc3ccc(OC)c4ccccc34)on2)C1 (stereo not given) | 18.3 | 49.0 | ? | -8.3 | 15.9
N#Cc1cccc(NC(=O)COC(=O)Cn2nc(-c3ccccc3)oc2=O)c1 | 37.8* | 10.7 | -2.9 | -6.2 | 31.0
CCN1C(=O)NC2=C(C(=O)c3ccccc32)C1c1ccccc1F (stereo not given) | 5.9 | 1.4 | -1.7 | 119.9* | -7.6
CCOC(=O)c1csc(-c2ccc(OC)c(OC)c2)n1 | 5.8 | 32.0 | · | · | -2.2
N/C(=N\OC(=O)CC1CCCCC1)c1ccc(Cl)cc1 | 22.0 | 27.5 | 40.9* | -6.0 | -21.0
O=C(/C=C/c1c(Cl)cccc1Cl)Nc1ccncc1 | 10.1 | 88.5* | 44.1* | -48.7 | -1.9
CN(C)C(=O)c1ccc(-c2cc3onc(-c4ccccc4)c3c(=O)n2C)cc1 | 40.7* | 69.0 | 54.9* | -5.5 | 1.3
CC(Sc1ccc2c(c1)OCCO2)C(=O)Nc1ccc2c(c1)OCO2 (stereo not given) | · | 2.7 | 12.8 | 18.2 | 4.5
Nc1ccc(OCc2ccccc2)cc1[N+](=O)[O-] | 14.2 | 16.4 | 43.7* | 3.6 | 3.3
Cn1ncc(Cl)c1C(=O)Nc1nc2ccc(Cl)cc2s1 | 0.2 | 14.1 | · | · | -7.1
CC(Sc1ccccc1F)C(=O)Nc1ccc2c(c1)OCCO2 (stereo not given) | 45.1* | 89.2* | 99.6* | -5.1 | 2.7
C[C@@H]1CN([C@@H](C)CO)C(=O)c2cc(-c3ccc(C#N)cc3)cnc2O[C@H]1CN(C)Cc1cncnc1 | · | · | 3.3 | 5.3 | ·
CCOC(=O)c1ccc(CNCc2ccccc2)cc1 | -1.0 | 51.2 | · | · | 3.1
CC1(C)CC(=O)C(C=NCCN2CCOCC2)=C(O)C1 | · | 7.3 | 2.5 | -10.6 | 5.6
C[C@@H]1CN([C@H](C)CO)C(=O)Cc2cc(NS(=O)(=O)c3cccs3)ccc2O[C@H]1CN(C)Cc1ccc2c(c1)OCO2 | · | · | 5.2 | 17.2 | ·
O=c1oc(-c2cc3ccccc3o2)nc2sc3c(c12)CCCC3 | 14.9 | 100.6* | 53.4* | -66.2 | 6.7
C[C@@H]1CN([C@@H](C)CO)S(=O)(=O)c2ccc(-c3cccnc3)cc2O[C@@H]1CN(C)C(=O)CC1CC1 | · | · | -10.0 | -3.9 | ·
Cc1cccc(OCCCC(=O)Nc2ccc(S(N)(=O)=O)cc2)c1 | 35.7* | -1.0 | -2.3 | -3.3 | 1.8
O=C(NC(=S)NC1CCCCCCCCCCC1)c1cccnc1 | -3.9 | -2.6 | -2.4 | -22.1 | -3.3
SMILES | Wnt act | MITF act | esBAF inh | C2C12 statin | Rtt109 Vps75
Cc1ccc(Sc2ncccc2O)cc1 | 68.8* | 19.7 | · | · | -5.5
Cn1c(CCNC(=O)c2ccco2)nc2cc(NC(=O)c3ccccc3)ccc21 | 31.6* | 89.0* | 45.5* | -19.1 | 6.7
Oc1ccccc1/C=N/NC(=S)NC1CC2CCC1C2 (stereo not given) | 23.5 | 42.7 | 65.7* | 1.2 | 1.9
CO[C@@H]1CN(C)C(=O)c2cc(NS(=O)(=O)CC(F)(F)F)ccc2OC[C@H](C)N(CC2CCCCC2)C[C@H]1C | · | · | -2.0 | 9.1 | ·
CC1(C)Cc2c(sc3nc(-c4cccs4)n(N)c(=O)c23)CO1 | · | 44.3 | 72.6* | -48.9 | 0.1
CC(C)(C)c1ccc(-c2nnc(NC(=O)c3ccccc3)s2)cc1 | · | 57.1 | 49.3* | -26.7 | -0.7
COc1cccc(OCc2cc(C(=O)N3CCNC(=O)C3Cc3ccccc3)no2)c1 (stereo not given) | 7.1 | 58.5 | 51.4* | 4.7 | 0.4
Cc1ccc(-n2ncc(C(=O)N3CCc4ccccc4C3)c2NC(=O)c2ccco2)cc1C | 0.4 | -1.4 | -7.0 | 76.5* | 0.3
Cn1c2ccccc2c(=O)c2ccc(NCCc3cccs3)cc21 | ? | 94.6* | ? | -21.3 | -44.4
CC(C)NC(=O)N(C)C[C@H]1Oc2ccc(NC(=O)Cc3ccccc3)cc2C(=O)N([C@@H](C)CO)C[C@H]1C | · | · | -2.0 | -12.1 | ·
Cc1noc(C)c1S(=O)(=O)Nc1ccc2c(c1)C(=O)N([C@@H](C)CO)C[C@@H](C)[C@H](CN(C)Cc1ccncc1)OCCCC[C@@H](C)O2 | · | · | 0.0 | · | ·
Cc1ccn2c(C(=O)c3ccc(Cl)cc3)cnc2c1 | 42.9* | ? | · | · | 1.5
CC(=O)Nc1ccc(CN2C(=O)C(CCc3ccccc3)ON=C2c2cnccn2)cc1 (stereo not given) | 7.3 | · | 46.6* | -19.5 | ·
COCCCNC(=O)CS(=O)(=O)Cc1nc(-c2cccc(OC)c2)oc1C | · | · | 8.2 | -0.9 | -12.4
C[C@@H]1CN([C@@H](C)CO)C(=O)Cc2cc(NC(=O)Nc3ccc4c(c3)OCO4)ccc2O[C@H]1CN(C)Cc1ccc(-c2ccccc2)cc1 | · | · | 0.3 | 57.2 | ·
CC1=NN(c2ccccc2)C(=O)/C1=C/C=C/C=C/N(C)C | -1.7 | -3.3 | · | · | ·
CC(C)c1ccc(C(O)c2cnc(C(C)C)n2C)cc1 (stereo not given) | 8.2 | 39.5 | 72.9* | -7.5 | -8.3
Cc1noc(C)c1NC(=O)N(C)C[C@@H]1OCCCC[C@@H](C)Oc2ccc(NS(C)(=O)=O)cc2C(=O)N([C@@H](C)CO)C[C@H]1C | · | · | -5.5 | · | ·
Cc1cccc(OCc2nc(-c3nonc3N)no2)c1C | 62.2* | ? | ? | 2.7 | 4.6
CCn1c(C)nc2cc(C(=O)N/N=C(\C)c3ccccc3O)ccc21 | 5.5 | 89.6* | · | · | 0.8
COc1cc2c(=O)c(-c3ccc(O)cc3)coc2cc1OC1OC(CO)C(O)C(O)C1O (stereo not given) | 7.3 | 2.7 | 35.9 | -8.5 | 10.2
C[C@@H]1CCCCO[C@H](CN(C)Cc2ccncc2)[C@H](C)CN([C@H](C)CO)C(=O)c2cc(NC(=O)Nc3ccc(C(F)(F)F)cc3)ccc2O1 | · | · | 2.1 | · | ·
O=C(Nc1nc2c(s1)CCCC2)c1ccc2ncsc2c1 | 41.6* | · | -8.5 | 6.0 | 31.9
CC(=C/c1ccco1)/C=N/N1CCN(c2ccccc2)CC1 | · | · | 48.9* | -45.4 | -4.5
CN(C)C(=O)[C@@H]1[C@@H](CO)[C@@H]2Cn3c(cccc3=O)[C@@H]2N1CC1CCCC1 | · | · | 1.0 | -3.5 | ·
CN(Cc1ccccc1)C(=O)c1[nH]cnc1C(=O)Nc1cccc(Cl)c1 | 15.4 | 46.6 | 44.7* | 14.4 | -11.0
Cn1c(=O)n(Cc2ccccc2)c(=O)c2c1nc1n2CCCN1Cc1ccccc1 | -1.4 | · | 9.9 | 116.5* | 10.8
CCOc1ccc(C2=Nc3ccc(Br)cc3C(c3ccc(N4CCOCC4)cc3)=NN2)cc1 | 6.3 | 68.0 | · | · | -3.3
COc1ccc(-c2cnc3c(c2)C(=O)N([C@@H](C)CO)C[C@@H](C)[C@H](CN(C)S(=O)(=O)c2ccc(OC)cc2)O3)cc1 | · | · | · | 12.2 | ·
C[C@@H]1CCCCO[C@H](CN(C)S(=O)(=O)c2ccc(Cl)cc2)[C@H](C)CN([C@H](C)CO)C(=O)c2cc(NC(=O)CCC(F)(F)F)ccc2O1 | · | · | -3.1 | · | ·
